Data from PubChem BioAssay.
Activity calls are given as the source filed them. No stated cut-off is given here; in the data, active means fold change permeability below about 0.7 or above about 1.3; inactive means in between.

Experiment: modulators of brain endothelial barrier permeability, primary screen, cell-based, FITC-avidin fluorescence, HTS (AID 1963498); further: test concentration not given here
Conditions: actives lie on both sides

Question: Which fold change permeability does the source give for N#Cc1ccc(-c2csc(NN=C3CCCC3)n2)cc1 here?
Answer: 1.7 (active)

Question: With COc1cc2nc(N3CCCN(C)CC3)nc(NC3CCN(Cc4ccccc4)CC3)c2cc1OC as the compound, how does the fold change permeability read?
Answer: 2.2 (active)

Question: With O=C(O)CCC(C(=O)O)N1C(=O)c2ccccc2C1=O (centres undefined) as the compound, how does the fold change permeability read?
Answer: 1 (inactive)

Question: For CCCn1c(=O)c2[nH]c(C3CCCC3)nc2n(CCC)c1=O, which fold change permeability is on record?
Answer: 1.5 (active)

Question: For COc1cc2c[n+](C)c3c4cc5c(cc4ccc3c2cc1OC)OCO5, which fold change permeability is on record?
Answer: 1.1 (inactive)

Question: With Nc1ccc(-c2ccc3ccccc3n2)cc1 as the compound, how does the fold change permeability read?
Answer: 1.1 (inactive)

Question: For O=c1ccn([C@@H]2O[C@H](COP(=O)(O)OP(=O)(O)O)[C@@H](O)[C@H]2O)c(=O)[nH]1, which fold change permeability is on record?
Answer: 0.8 (inactive)

Question: Which fold change permeability does the source give for CC(=O)/C=C1\C(=O)N(C)c2ccccc21 here?
Answer: 1.2 (inactive)

Question: For CCN(CC)S(=O)(=O)Nc1cccc(-c2ccc3c(NC(=O)C4CC4)n[nH]c3c2)c1, which fold change permeability is on record?
Answer: 1.6 (active)

Question: Which fold change permeability does the source give for CN1CCN(C(c2ccccc2)c2ccc(Cl)cc2)CC1 (centres undefined) here?
Answer: 1.7 (active)

Question: With CCCCNc1ccc(C(=O)OCCN(C)C)cc1 as the compound, how does the fold change permeability read?
Answer: 1.8 (active)

Question: With CCCCCC(O)CCCC(=O)O (centres undefined) as the compound, how does the fold change permeability read?
Answer: 1 (inactive)

Question: With CN=C(N)NCCC[C@H](N)C(=O)O as the compound, how does the fold change permeability read?
Answer: 0.8 (inactive)

Question: For CC(=O)CCCCn1c(=O)c2c(ncn2C)n(C)c1=O, which fold change permeability is on record?
Answer: 1 (inactive)

Question: Which fold change permeability does the source give for O=C1/C(=C/c2cccs2)CC/C1=C\c1cccs1 here?
Answer: 1.6 (active)

Question: Which fold change permeability does the source give for N=c1c[n+](N2CCOCC2)[n-]o1 here?
Answer: 0.8 (inactive)

Question: For CNC(=O)c1cc2c(cn1)[nH]c1ccccc12, which fold change permeability is on record?
Answer: 0.8 (inactive)

Question: For Cn1c(=O)c2[nH]c(-c3ccccc3)nc2n(C)c1=O, which fold change permeability is on record?
Answer: 1.1 (inactive)

Question: For CN(C)CCCN1c2ccccc2Sc2ccc(Cl)cc21, which fold change permeability is on record?
Answer: 1.1 (inactive)

Question: For COc1ccc(Cc2nn3c([C@@H](CCCc4ccccc4)[C@@H](C)O)nc(C)c3c(=O)[nH]2)cc1OC, which fold change permeability is on record?
Answer: 1.1 (inactive)

Question: For NC/C=C\C(=O)O, which fold change permeability is on record?
Answer: 1.2 (inactive)

Question: For O=C(CCCCCN1CCN(c2ccccc2-c2ccccc2)CC1)NC1CCCc2ccccc21 (centres undefined), which fold change permeability is on record?
Answer: 1.1 (inactive)

Question: For CC(=O)N[C@H](C(=O)O)C(C)(C)SN=O, which fold change permeability is on record?
Answer: 0.9 (inactive)

Question: Which fold change permeability does the source give for CCCCCCCCCCCCCCCCCCOP(=O)([O-])OC1CC[N+](C)(C)CC1 here?
Answer: 0.9 (inactive)

Question: Which fold change permeability does the source give for CN(C)[C@@H]1C(=O)C(C(N)=O)=C(O)[C@@]2(O)C(=O)C3=C(O)c4c(O)ccc(Cl)c4[C@@H](O)[C@H]3C[C@@H]12 here?
Answer: 1 (inactive)

Question: With CCCCCCCCCC(=O)N[C@H](CN1CCOCC1)[C@H](O)c1ccccc1 as the compound, how does the fold change permeability read?
Answer: 0.9 (inactive)

Question: Which fold change permeability does the source give for Cc1cccc(-c2[nH]ncc2-c2ccc3ncccc3n2)n1 here?
Answer: 0.7 (active)

Question: For Nc1ccn([C@@H]2O[C@H](CO)[C@@H](O)[C@@H]2O)c(=O)n1, which fold change permeability is on record?
Answer: 1 (inactive)

Question: Which fold change permeability does the source give for OC(CCN1CCCCC1)(c1ccccc1)C1CC2C=CC1C2 (centres undefined) here?
Answer: 1.1 (inactive)

Question: With O=C(O)CCc1ccc(NCc2cccc(Oc3ccccc3)c2)cc1 as the compound, how does the fold change permeability read?
Answer: 0.7 (active)

Question: With CN1CCc2cc(Cl)c(O)cc2[C@@H](c2ccccc2)C1 as the compound, how does the fold change permeability read?
Answer: 0.9 (inactive)

Question: Which fold change permeability does the source give for COC(=O)C1=C(C)NC(C)=C(C(=O)OC)C1c1cccc(NC(=O)NCCCN2CCC(c3cccc(OC)c3)CC2)c1 here?
Answer: 1.2 (inactive)

Question: Which fold change permeability does the source give for NC1C=CC=C(C(=O)O)C1 (centres undefined) here?
Answer: 0.9 (inactive)

Question: For CC(=O)Oc1cc(C(F)(F)F)ccc1C(=O)O, which fold change permeability is on record?
Answer: 0.8 (inactive)

Question: For Cc1cccc(-c2[nH]c(C(C)(C)C)nc2-c2ccc3nccnc3c2)n1, which fold change permeability is on record?
Answer: 1.4 (active)

Question: With O=[N+]([O-])c1ccc2c(c1)S(=O)(=O)C=C2 as the compound, how does the fold change permeability read?
Answer: 2.1 (active)

Question: Which fold change permeability does the source give for CCCCNc1cc(C(=O)O)cc(S(N)(=O)=O)c1Oc1ccccc1 here?
Answer: 1 (inactive)

Question: Which fold change permeability does the source give for COc1cccc(NC(=O)/C=C/c2ccc(Cl)cc2)c1 here?
Answer: 1.1 (inactive)

Question: For Nc1ccc(-c2ccc3ncc4ccc(=O)n(-c5cccc(C(F)(F)F)c5)c4c3c2)cn1, which fold change permeability is on record?
Answer: 1.3 (active)
